A number with no mark means an inactive call.
Tested on: Vero E6 infected with SARS-CoV-2
Assay: SARS-CoV-2 infection rate relative to infected DMSO; higher = more infection, active = 60 or less
Settings: 24 h

Row | Compound | SARS-CoV-2 infection rate
1 | C=C[C@@]1(C)CC(=O)[C@]2(O)[C@@]3(C)[C@@H](O)CCC(C)(C)[C@@H]3[C@H](O)[C@H](OC(C)=O)[C@@]2(C)O1 [colforsin] (10 µM) | 83%
2 | c1ccc2nc(C3=NCCN3)cnc2c1 (10 µM) | 93%
3 | O=C1OC2(c3ccc(O)cc3Oc3cc(O)ccc32)c2ccccc21 [fluorescein] (10 µM) | 110%
4 | CCC(=O)O[C@H]1[C@H](O[C@@H]2[C@@H](C)[C@H](O[C@H]3C[C@@](C)(OC)[C@@H](O)[C@H](C)O3)[C@@H](C)C(=O)O[C@H](CC)[C@@](C)(O)[C@H](O)[C@@H](C)C(=O)[C@H](C)C[C@@]2(C)O)O[C@H](C)C[C@@H]1N(C)C [erythromycin-estolate] (10 µM) | 114%
5 | CN1CCN(CC/C=C2/c3ccccc3Sc3ccc(S(=O)(=O)N(C)C)cc32)CC1 [thiothixene] (10 µM) | 80.5%
6 | CC(C)C1=C2[C@H]3CC[C@@H]4[C@@]5(C)CC[C@H](OC(=O)CC(C)(C)C(=O)O)C(C)(C)[C@@H]5CC[C@@]4(C)[C@]3(C)CC[C@@]2([C@@H](O)CN(CCN(C)C)Cc2ccc(Cl)cc2)CC1=O (10 µM) | 96%
7 | COc1cc(C(=O)NC2CCCNC2)cc(OC)c1OC (stereo not drawn) [troxipide] (10 µM) | 120%
8 | CO[C@@H]1[C@H](O)[C@@H](CO)O[C@H]1n1cnc2c(NC3CCCCC3)ncnc21 (10 µM) | 108%
9 | c1ccc2sc(SN3CCOCC3)nc2c1 [N-oxydiethylenebenzothiazole-2-sulfenamide] (10 µM) | 104%
10 | NC[C@@](O)(c1ccc(Cl)cc1)c1ccc(-c2cn[nH]c2)cc1 (10 µM) | 108%
11 | CCC(=O)O[C@H](CC(=O)O)C[N+](C)(C)C [levocarnitine-propionate] (10 µM) | 104%
12 | CNC(=O)ON(C(C)=O)C(=O)NC [caracemide] (10 µM) | 104%
13 | CS(=O)(=O)N(Cc1ccco1)C[C@@H](O)Cn1c2ccccc2c2ccccc21 (10 µM) | 91%
14 | O=C(Nc1cccc(Cl)c1)Nc1ncc(CCNc2ncnc3ccsc23)s1 (10 µM) | 80%
15 | CC/C(=C(/c1ccc(/C=C/C(=O)O)cc1)c1ccc2[nH]ncc2c1)c1ccc(F)cc1Cl (10 µM) | 103%
16 | Clc1ccc(Cn2c(CN3CCCC3)nc3ccccc32)cc1 [clemizole] (10 µM) | 103%
17 | Cc1cc(C)cc(OCC2CNC(=O)O2)c1 (stereo not drawn) [metaxalone] (10 µM) | 97%
18 | CCCCc1ccc(NS(=O)(=O)c2ccc(F)cc2)cc1 (10 µM) | 102%
19 | NCc1cc(O)no1 [muscimol] (10 µM) | 111%
20 | CN1CCN(c2ccc(/C=C(\C#N)c3ccccc3Br)cc2)CC1 (10 µM) | 116%
21 | COc1cc(C[C@H]2c3cc(OC)c(OC)cc3CCN2C)c(Oc2cc3c(cc2OC)-c2c(OC)c(OC)cc4c2[C@H](C3)N(C)CC4)cc1OC [thaliblastine] (10 µM) | 30.5% (active)
22 | O=C(NCCCNc1nc(Nc2cccc(NC(=O)N3CCCC3)c2)ncc1I)c1cccs1 (0.833333 µM) | 118%
23 | COc1ccc(Nc2ncnc3ccc(OC)cc23)cc1 (10 µM) | 122%
24 | CCNC(=O)[C@@H]1CCCN1C(=O)[C@H](CCCNC(=N)N)NC(=O)[C@H](CC(C)C)NC(=O)[C@@H](CC(C)C)NC(=O)[C@H](Cc1ccc(O)cc1)NC(=O)[C@H](CO)NC(=O)[C@H](Cc1c[nH]c2ccccc12)NC(=O)[C@H](Cc1c[nH]cn1)NC(=O)[C@@H]1CCC(=O)N1 [leuprolide] (10 µM) | 118%
25 | CCN(CCCOc1ccc2c(Nc3cc(CC(=O)Nc4cccc(F)c4)[nH]n3)ncnc2c1)CCOP(=O)(O)O [barasertib] (0.833333 µM) | 112%
26 | N=C(N)NCCC[C@H](N)C(=O)O [L-arginine] (10 µM) | 113%
27 | CCN(CC)C(=S)S [ditiocarb-sodium-trihydrate] (10 µM) | 11% (active)
28 | CCOP(=S)(OCC)Oc1nc(Cl)c(Cl)cc1Cl [chlorpyrifos] (10 µM) | 112%

From the supplement of paper PMC13380429
